Reference: PubChem BioAssay
Several values for one entry are separate records, joined by “and”; a condition that tells them apart may be missing. Identical values can stand only once. Inconclusive results are not listed. For part of these data: Entries with a potency or affinity are not part of this list. Activity calls are given as the source filed them.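 How the source made its calls, unless noted: active means compounds killing one labelled cell type while sparing the other, by normalised counts and ratio limits, not self-fluorescent; inactive means the rest.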

Tests used:
[1] = molecular target: 6-phosphogluconate dehydrogenase, decarboxylating (Homo sapiens) (UniProt P52209); test: 6PGD enzyme inhibitors, primary screen, biochemical, human, recombinant enzyme, NADPH absorbance (AID 1159550;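 active means at least 20% inhibition of 6-phosphogluconate dehydrogenase activity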); conditions: recombinant 6PGD, NADPH absorbance 341 nm; at 10 µM; stronger effect = higher value
6-phosphogluconate dehydrogenase, decarboxylating (Homo sapiens), sequence (P52209 whole entry, looked up): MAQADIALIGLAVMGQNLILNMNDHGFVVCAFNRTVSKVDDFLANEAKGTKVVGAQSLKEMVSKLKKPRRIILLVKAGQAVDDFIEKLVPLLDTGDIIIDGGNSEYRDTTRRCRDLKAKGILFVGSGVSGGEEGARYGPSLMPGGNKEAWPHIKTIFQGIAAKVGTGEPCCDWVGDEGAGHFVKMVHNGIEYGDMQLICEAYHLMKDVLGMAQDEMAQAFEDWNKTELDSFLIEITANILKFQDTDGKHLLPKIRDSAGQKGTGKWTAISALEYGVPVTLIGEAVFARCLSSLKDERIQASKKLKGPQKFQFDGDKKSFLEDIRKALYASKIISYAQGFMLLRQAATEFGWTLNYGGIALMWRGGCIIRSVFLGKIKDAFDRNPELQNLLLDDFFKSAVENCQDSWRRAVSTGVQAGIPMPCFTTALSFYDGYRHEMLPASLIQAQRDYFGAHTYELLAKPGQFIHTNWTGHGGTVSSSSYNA

[2] = differential killing of epithelial or mesenchymal cells, primary screen, imaging, PC-3E GFP, TEM4-18 mCherry, co-culture (AID 1345086); conditions: imaging cell counts, at 1 µM; for red/green cell ratio (normalised): actives lie on both sides, counts scaled to control wells, 1 = unselective;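 on all read-outs here: cells exposed to compound for 72 h before imaging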;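 on red/green cell ratio (normalised): normalised mesenchymal count divided by normalised epithelial count so high means epithelial killing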
[3] = growth inhibition of DIPG glioma cells, dose response, cell-based, SU-DIPG-XIII, MIPE4.0, CellTiter-Glo, qHTS (AID 1347061; cut-off not given, nearly all actives have AC50 up to about 37 µM;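 further: cells exposed to compound for 48 hours before readout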); conditions: SU-DIPG-XIII viability, CellTiter-Glo ATP luminescence
[4] = growth inhibition of DIPG glioma cells, dose response, cell-based, JHH-DIPG-1, MIPE4.0, CellTiter-Glo, qHTS (AID 1347062; cut-off not given, nearly all actives have AC50 up to about 27 µM); conditions: JHH-DIPG-1 viability, CellTiter-Glo ATP luminescence
[5] = sensitizers of A549 cells to miR-34 induction, primary screen, imaging, A549 dox-inducible miR-34, nuclei and caspase counts (AID 1347080;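 active means compounds whose cell count with miR-34 switched on is under 0.7 times the count with it off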); conditions: A549 miR-34 inducible, Hoechst nuclei count, 48 h
[6] = survival rescue of mitochondrial mutant cells in low glucose, primary screen, MELAS cybrids, Rieske KO mouse fibroblasts, CellTiter-Glo (AID 1508586;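 active means mean z-score across replicates of 1.96 or higher in either the MELAS or the Rieske mutant cell line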;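 further: z relative to plate mean and SD of compound and empty wells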)
[7] = molecular target: Mitogen-activated protein kinase 7 (Homo sapiens) (UniProt Q13164); test: ERK5 transactivation activators in reporter cells, primary screen, cell-based, HTS (AID 1508626;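 active means luciferase signal above three times the same-plate solvent-only control wells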;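 further: luciferase driven by Gal4-ERK5 fusion binding five Gal4 sites before minimal TATA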); conditions: HeLa Gal4-ERK5 transactivation, 18 h, at 5 µM, stronger effect = higher value
Mitogen-activated protein kinase 7 (Homo sapiens), sequence (Q13164 whole entry, looked up, the tested form may be a part): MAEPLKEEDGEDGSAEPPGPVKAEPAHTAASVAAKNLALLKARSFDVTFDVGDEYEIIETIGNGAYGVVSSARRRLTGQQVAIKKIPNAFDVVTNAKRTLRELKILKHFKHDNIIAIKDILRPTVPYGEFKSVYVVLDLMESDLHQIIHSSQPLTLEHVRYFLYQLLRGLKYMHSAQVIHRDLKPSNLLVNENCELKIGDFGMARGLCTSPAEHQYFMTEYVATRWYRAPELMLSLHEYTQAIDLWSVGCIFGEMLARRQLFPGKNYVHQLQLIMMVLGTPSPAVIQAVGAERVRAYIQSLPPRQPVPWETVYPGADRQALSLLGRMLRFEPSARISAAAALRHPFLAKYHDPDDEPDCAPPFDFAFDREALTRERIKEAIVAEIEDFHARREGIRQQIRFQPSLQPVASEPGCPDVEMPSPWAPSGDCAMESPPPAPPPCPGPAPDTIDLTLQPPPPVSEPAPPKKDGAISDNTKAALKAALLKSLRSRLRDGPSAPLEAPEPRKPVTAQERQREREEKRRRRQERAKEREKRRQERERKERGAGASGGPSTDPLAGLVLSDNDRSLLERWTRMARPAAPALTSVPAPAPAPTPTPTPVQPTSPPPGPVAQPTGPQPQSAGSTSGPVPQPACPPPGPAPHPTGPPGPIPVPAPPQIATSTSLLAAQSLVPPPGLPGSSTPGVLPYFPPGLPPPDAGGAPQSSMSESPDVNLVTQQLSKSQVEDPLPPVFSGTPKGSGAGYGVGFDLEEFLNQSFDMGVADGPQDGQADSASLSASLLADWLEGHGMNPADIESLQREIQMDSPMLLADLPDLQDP

[8] = polyglutamine-triggered caspase-3 activation inhibitors, cell-based (AID 1583); conditions: polyglutamine-induced caspase-3 activation, cell assay; stronger effect = higher value;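 tested at 10 µM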
[9] = suppressors of polyQ aggregation in yeast, 75Q-TubU reporter (AID 1593); conditions: Yeast 75Q polyglutamine aggregation reporter
[10] = rescue of polyQ-huntingtin neuronal dysfunction in worms, whole organism, C. elegans mechanosensory neurons, N-terminal huntingtin (AID 1599); conditions: touch response, stronger effect = higher value
[11] = inhibitors of mitochondrial cytochrome c release, biochemical, purified mitochondria (AID 1603); conditions: stronger effect = lower value;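 further: mouse liver mitochondria challenged with calcium chloride; signal normalized to the plate average as 100%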
[12] = inhibitors of polyQ protein aggregation (AID 1604); conditions: polyglutamine-induced protein aggregation inhibition assay; stronger effect = higher value; tested at 2.5 µM
[13] = enhancers of glutamate uptake in motor neurons, MN-1 cell line (AID 1612); conditions: MN-1 motor neuron cells, stronger effect = higher value;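 further: tested at 1 µM final; 0% = mean of DMSO vehicle wells on each plate; positive means more glutamate uptake than control and negative means less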
[14] = suppressors of polyglutamine aggregation in yeast, 75Q-TubH (AID 1616); conditions: S. cerevisiae 75Q-TubH polyglutamine aggregation suppression; stronger effect = higher value
[15] = liver-stage malaria parasite growth inhibition, primary screen, cell-based, HepG2, luciferase luminescence, HepG2 viability (AID 624349; in the data active means parasite load remaining mostly below about 12%, no sharp cut-off; inactive means mostly above about 10%;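 further: 100% = mean of DMSO negative control wells on the same plate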); conditions: P. berghei liver stage in HepG2, luciferase luminescence, concentration not given here; parasite load remaining: stronger effect = lower value; viability: measured here: HepG2 viability without parasites
[16] = viability rescue of complex I mutant cybrids, primary screen, cell-based, galactose medium, ATP luminescence (AID 1645843;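 active means z-score of at least 1.8 in each of two replicates, scored against plate mean and spread of sample wells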;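 further: positive z means more ATP and so rescue of galactose-driven cybrid death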); conditions: complex I mutant cybrid cells, 72 h, stronger effect = higher value
[17] = measured here: epithelial PC-3E GFP cell survival
[18] = measured here: mesenchymal TEM4-18 mCherry cell survival
[19] = stronger effect = lower value, cell number ratio, induced over uninduced
[20] = measured here: relative caspase fold change +Dox/-Dox
[21] = measured here: total cells with miR-34 induction, stronger effect = lower value
[22] = measured here: total cells without miR-34 induction
[23] = MELAS cybrid survival, CellTiter-Glo 48 h, stronger effect = higher value
[24] = Rieske KO mouse fibroblast survival, CellTiter-Glo 72 h

For `O=C1CC(c2ccccc2)Oc2ccccc21` (stereo unspecified), which inhibition [1] is on record?
Its inhibition is 1.48% (inactive).

What about the red/green cell ratio (normalised) [2] of the same compound?
Its red/green cell ratio (normalised) is 0.93 (inactive).

What about the normalised cell number [2, 17] of the same compound?
The normalised cell number was 1.14.

What about the normalised cell number [2, 18] of the same compound?
The normalised cell number was 1.06.

What does the source list for `COc1ccc(-c2cc(=O)c3c(O)cc(O)c(-c4cc(-c5cc(=O)c6c(O)cc(O)cc6o5)ccc4OC)c3o2)cc1`?
inhibition [1]: 10.8% (inactive); red/green cell ratio (normalised) [2]: 0.98 (inactive); normalised cell number [2, 17]: 0.79; normalised cell number [2, 18]: 0.78

For `O=C(O)[C@H](O)[C@@](O)(Cc1ccc(O)cc1)C(=O)O`, which inhibition [1] is on record?
Its inhibition is 12.5% (inactive).

And the red/green cell ratio (normalised) [2]?
The red/green cell ratio (normalised) was 1.3 (inactive).

What about the normalised cell number [2, 17] of the same compound?
The normalised cell number was 0.73.

And the normalised cell number [2, 18]?
The normalised cell number was 0.94.

Which inhibition [1] does the source give for `COc1cc(O)c2c(c1)C(=O)c1cc(C)cc(O)c1C2=O` here?
The inhibition was 36.5% (active).

What about the red/green cell ratio (normalised) [2] of the same compound?
The red/green cell ratio (normalised) was 1 (inactive).

What about the normalised cell number [2, 17] of the same compound?
The normalised cell number was 1.

And the normalised cell number [2, 18]?
The normalised cell number was 1.01.

And the outcome [3]?
Its outcome is “inactive”.

And the outcome [4]?
Its outcome is “inactive”.

And the fold change [5, 19]?
Its fold change is 0.975 (inactive).

And the fold change [5, 20]?
The fold change was 0.792.

What about the cell count [5, 21] of the same compound?
The cell count was 9920.

And the cell count [5, 22]?
Its cell count is 10200.

And the z-score [6, 23]?
Its z-score is -0.364 (inactive).

What about the z-score [6, 24] of the same compound?
The z-score was 0.659.

What about the luciferase signal [7] of the same compound?
The luciferase signal was 212 AU (inactive).

For `CCC(c1ccc(O)cc1)C(CC)c1ccc(O)cc1` (stereo unspecified), which inhibition [8] is on record?
The inhibition was 87.7%.

And the score [9]?
The score was -0.18.

And the rescue above control [10]?
Its rescue above control is 0.

What about the cytochrome c release ratio [11] of the same compound?
Its cytochrome c release ratio is 0.95.

What about the inhibition of aggregation [12] of the same compound?
Its inhibition of aggregation is 62%.

What about the glutamate uptake change [13] of the same compound?
Its glutamate uptake change is -7.89%.

And the aggregation suppression score [14]?
The aggregation suppression score was -0.0418.

What about the parasite load remaining [15] of the same compound?
Its parasite load remaining is 53.4% (inactive) and 65.7% (inactive).

What about the viability [15] of the same compound?
The viability was 91.5% and 76.1%.

What about the inhibition [1] of the same compound?
Its inhibition is -4.21% (inactive).

What about the red/green cell ratio (normalised) [2] of the same compound?
Its red/green cell ratio (normalised) is 0.99 (inactive).

What about the normalised cell number [2, 17] of the same compound?
The normalised cell number was 1.08.

What about the normalised cell number [2, 18] of the same compound?
The normalised cell number was 1.07.

And the outcome [4]?
Its outcome is “inactive”.

And the fold change [5, 19]?
Its fold change is 0.875 (inactive) and 0.921 (inactive).

What about the fold change [5, 20] of the same compound?
The fold change was 1.39 and 0.838.

What about the cell count [5, 21] of the same compound?
The cell count was 8210 and 9640.

And the cell count [5, 22]?
Its cell count is 9390 and 10500.

And the z-score [6, 23]?
Its z-score is -0.359 (inactive) and -2.3 (inactive).

What about the z-score [6, 24] of the same compound?
The z-score was 0.432 and -0.759.

And the luciferase signal [7]?
Its luciferase signal is 40 AU (inactive).

What does the source list for `COc1ccc(-c2coc3cc(O)cc(O)c3c2=O)cc1`?
inhibition [8]: -2.46%; score [9]: 1.27; rescue above control [10]: 4; cytochrome c release ratio [11]: 2.73; inhibition of aggregation [12]: 22.4%; glutamate uptake change [13]: 10.2%; aggregation suppression score [14]: 1.01; inhibition [1]: 17.9% (inactive); red/green cell ratio (normalised) [2]: 0.99 (inactive); normalised cell number [2, 17]: 1.32; normalised cell number [2, 18]: 1.3; outcome [4]: inactive; fold change [5, 19]: 0.896 (inactive); fold change [5, 20]: 0.917; cell count [5, 21]: 7900; cell count [5, 22]: 8810; z-score [6, 23]: -0.162 (inactive); z-score [6, 24]: -1.4; luciferase signal [7]: 16 AU (inactive)

What does the source list for `COc1ccc(C(C)=O)c(O)c1`?
inhibition [1]: 10.4% (inactive); red/green cell ratio (normalised) [2]: 0.98 (inactive); normalised cell number [2, 17]: 0.95; normalised cell number [2, 18]: 0.94; AC50 [3]: 13.2 nM (active); fold change [5, 19]: 0.902 (inactive); fold change [5, 20]: 0.777; cell count [5, 21]: 9270; cell count [5, 22]: 10300; z-score [6, 23]: -0.383 (inactive); z-score [6, 24]: 0.53; luciferase signal [7]: 24 AU (inactive)

Which parasite load remaining [15] does the source give for `COc1cc(/C=C/C(=O)O)ccc1O` here?
Its parasite load remaining is 186% (inactive).

What about the viability [15] of the same compound?
Its viability is 69.3%.

What about the inhibition [1] of the same compound?
The inhibition was 3.09% (inactive).

What about the red/green cell ratio (normalised) [2] of the same compound?
Its red/green cell ratio (normalised) is 1.05 (inactive).

What about the normalised cell number [2, 17] of the same compound?
The normalised cell number was 1.

And the normalised cell number [2, 18]?
Its normalised cell number is 1.05.

What about the outcome [3] of the same compound?
The outcome was “inactive”.

What about the outcome [4] of the same compound?
The outcome was “inactive”.

And the luciferase signal [7]?
Its luciferase signal is 48 AU (inactive).

For `O=C(O)/C=C/c1ccc(O)c(O)c1`, which inhibition [1] is on record?
The inhibition was 7.04% (inactive).

What about the red/green cell ratio (normalised) [2] of the same compound?
The red/green cell ratio (normalised) was 1.06 (inactive).

And the normalised cell number [2, 17]?
The normalised cell number was 1.

What about the normalised cell number [2, 18] of the same compound?
The normalised cell number was 1.06.

And the fold change [5, 19]?
Its fold change is 0.967 (inactive) and 0.99 (inactive).

What about the fold change [5, 20] of the same compound?
The fold change was 2.48 and 1.11.

What about the cell count [5, 21] of the same compound?
Its cell count is 10100 and 5830.

What about the cell count [5, 22] of the same compound?
Its cell count is 10400 and 5890.

What about the luciferase signal [7] of the same compound?
Its luciferase signal is 32 AU (inactive).

And the z-score [16]?
The z-score was -0.81 (inactive).
